Data reported in PubChem BioAssay AID1476 (National Center for Advancing Translational Sciences (NCATS), 2009).
About 4,500 (2.2%) of roughly 200,000 compounds were called active. Not shown: some 12% with an inconclusive outcome. The sample as a whole holds a higher share of actives than the screen did. A number with no mark means an inactive call. Calls come from the whole dose curve; as a rule, active = well fitted inhibition curve with a large enough effect; inconclusive = small, poorly fitted or top-dose-only effect, or effect the other way; inactive = flat fitted curve, though single readings scatter.

Target: Cruzipain (Trypanosoma cruzi) (UniProt P25779)
Test: qHTS Assay for Promiscuous and Specific Inhibitors of Cruzain (without detergent); note: nearly all actives have a fitted effect of over 40% in size;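 for max response, negative = inhibition: plate controls were enzyme without inhibitor for no effect and buffer without enzyme for full effect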
Conditions: purified cruzain, Z-FR-AMC fluorescence, no detergent
Summary of the method: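 Detergent-free condition (0.00005% Triton X-100) in acetate buffer pH 5.5 with DTT. 1.5 nM enzyme and compound were pre-mixed 15 min, then 2 uM Z-FR-AMC substrate added; reaction progress from fluorescence change between first and third reads (60 s).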
Potency is the fitted concentration of half-maximal effect.

Sequence of Cruzipain (Trypanosoma cruzi) (P25779 123-467 limits assumed): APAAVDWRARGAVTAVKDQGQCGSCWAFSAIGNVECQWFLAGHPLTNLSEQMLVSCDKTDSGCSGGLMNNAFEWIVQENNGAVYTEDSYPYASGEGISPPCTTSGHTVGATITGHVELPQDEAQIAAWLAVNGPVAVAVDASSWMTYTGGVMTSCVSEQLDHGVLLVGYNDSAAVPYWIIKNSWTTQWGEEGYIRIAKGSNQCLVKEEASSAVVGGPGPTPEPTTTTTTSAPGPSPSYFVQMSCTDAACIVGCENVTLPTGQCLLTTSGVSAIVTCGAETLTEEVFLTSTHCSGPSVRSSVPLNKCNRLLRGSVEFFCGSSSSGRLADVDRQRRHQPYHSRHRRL

Compound	max response, negative = inhibition [%]	Potency
Cc1ccc(C)c(S(=O)(=O)c2nnn3c2nc(N2CCOCC2)c2sccc23)c1	0.86	–
COc1cccc(Cn2c(SCc3ccc(C(=O)N4CCC(C)CC4)cc3)nc3ccncc32)c1	6.55	–
CCc1ccccc1NC(=O)c1ccc2nc(CCc3ccccc3)oc2c1	1.42	–
O=C1CCCN1CCCNc1ncnc2c1[nH]c1ccccc12	–	20 µM (active)
Cc1cc2c(cc1C)N(C(=O)CN1C(=O)c3ccccc3C1=O)C(C)(C)c1ssc(=S)c1-2	–	2.51 µM (active)
CCc1ccccc1NC(=O)CSc1nc(C)c(C(=O)Nc2ccccc2)c(-c2ccc(Cl)cc2)c1C#N	4.27	–
CCCN(CCC)CCNC(=O)Cn1cnc2sc(C)c(S(=O)(=O)N3CCC(C)CC3)c2c1=O	-2.05	–
COc1cccc(NC(=O)N2CCN(C(=O)c3nsc4ccccc34)CC2)c1	16.2	–
COc1cc(C2CC(=O)N3CN(Cc4ccccc4)CSC3=C2C#N)ccc1OCc1ccccc1 (stereo not given)	–	15.8 µM (active)
COc1cccc(/C=C(/CC(=O)Nc2ccc(N3CCOCC3)cc2)c2nc3ccccc3s2)c1	-7.21	–
COc1ccc(CNC(=O)c2cc3cccc(OC)c3oc2=O)cc1	-1.78	–
O=C(NCCc1ccccc1)c1ccc(OCCOc2ccccc2)cc1	–	20 µM (active)
Cc1noc(C)c1COC(=O)c1cc2ccccc2cc1O	-7.72	–
CCOc1cc(/C=C2/N=C(c3ccc(C(C)(C)C)cc3)OC2=O)cc(Cl)c1OS(C)(=O)=O	1.67	–
CCc1ccc(NC(=O)CCCc2nnc3n(CCCOC)c(=O)c4sccc4n23)cc1	1.39	–
Cc1cnc(NC(=O)CSc2nnc(-c3ccc(Cl)cc3Cl)n2N)s1	-2.62	–
CCC(=O)N1CCc2cc(S(=O)(=O)NCCC(=O)Nc3cccc(C)c3C)ccc21	-1.54	–
COc1cc(NS(=O)(=O)c2ccccc2)ccc1-n1nc(C)cc1C	4.04	–
Cc1cccc(NC(=O)Cn2c(=O)n(CCC(C)C)c(=O)c3cccnc32)c1	-11.5	–
Cc1ccc(OCCSc2nc(-c3cccs3)nc3cc(=O)[nH]n23)cc1Cl	3.5	–
Cc1ccc(C)c(Cn2c(=O)n(CCC(=O)NCc3ccc4c(c3)OCO4)c(=O)c3sccc32)c1	-5.68	–
COc1cccc(N2CC(NC(=O)/C=C\c3ccccc3)CC2=O)c1 (stereo not given)	-5.97	–
CN(c1ccccc1)c1ccc(/C=c2\s/c(=C(/C#N)C(=O)C(C)(C)C)n(Cc3ccco3)c2=O)cc1	–	3.16 µM (active)
CCn1c(C)c(C)c2cc(C(=O)NCCc3cc(OC)ccc3OC)ccc21	3.29	–
COc1ccc(Br)cc1C(=O)NC(=S)Nc1cc(-c2nc3ccccc3[nH]2)ccc1C	–	10 µM (active)
COc1cc(NS(=O)(=O)c2ccc3c(c2)OCC(C(=O)N2CCCC2)O3)cc(OC)c1 (stereo not given)	1.72	–
Cc1ccc(C(=O)Nc2cc3c(cc2N2CCCC2)n(C)c(=O)c(=O)n3C)cc1	-9.28	–
CCOC(=O)c1c(NC(=O)c2ccc(S(=O)(=O)N(CC)CC)cc2)sc2c1CCCCC2	8.24	–

Compound	max response, negative = inhibition [%]	Potency
CC(=O)c1c(C)[nH]c(C(=O)OCC(=O)Nc2cc(S(=O)(=O)N3CCCCC3)ccc2C)c1C	9.33	–
Cc1cccc(NC(=O)N2CCN(C)c3ncccc32)c1C	2.65	–
O=C(CN1CCSc2ccccc21)N1CCN(c2ccccc2)CC1	-4.92	–
Cc1cc(C(=O)OCC(=O)N2c3ccccc3NC(=O)C2(C)C)c(C)n1-c1ccccc1	-5.2	–
Cc1ccc(Nc2nc(-c3sc(NC(=O)c4ccccc4)nc3C)cs2)cc1	–	31.6 µM (active)
Nc1ccc(C(=O)OCC(=O)NC2CCCc3ccccc32)cc1[N+](=O)[O-] (stereo not given)	-1.06	–
CC(C)OCCCNc1ncnc2c1[nH]c1ccc(F)cc12	-22.4	–
COc1ccc(-c2cccc(NS(=O)(=O)c3cc(C)c(OC)c(C)c3C)c2)nn1	-5.81	–
Cc1ccc(CNC(=O)CSc2c(C)cnc3c2c(=O)n(C)c(=O)n3C)cc1	-5.95	–
O=C(O)c1c(CNCc2cccc(F)c2)c2ccccc2n1Cc1ccccc1	0.0489	–
Cc1cccc(C(=O)NCCCN2CCCC2=O)c1	-2.37	–
COc1ccc(NC(=O)Cn2c(=O)n(Cc3ccc(C(=O)NCc4ccccc4Cl)cc3)c(=O)c3ccccc32)cc1	–	10 µM (active)
CS(=O)(=O)c1ccc(-c2nnc(NC(=O)c3ccc4c(c3)OCCO4)o2)cc1	0.217	–
CCOC(=O)N1CCc2c(sc3c2c(=O)n(Cc2ccccc2)c(=O)n3CC(=O)Nc2cccc(C)c2)C1	-13.3	–
COc1cccc2c1cc1c(=O)n(CC(=O)N3CCN(c4ccccc4)CC3)nc(C)n12	-2.78	–
CC(Oc1ccc(-c2ccccc2)c(F)c1)c1ccn(S(=O)(=O)c2cccc3ccccc23)n1 (stereo not given)	–	12.6 µM (active)
Cc1sc2ncnc(Sc3nc4ccccc4s3)c2c1C	-16.3	–
CC(=C1C(=O)c2ccccc2C1=O)N1CCN(c2ccccn2)CC1	-6.99	–
NC(=O)CSc1nc2c(oc3ccccc32)c(=O)n1Cc1ccccc1	1.12	–
Cc1nc2ccccc2cc1C(=O)N/N=C/c1ccc([N+](=O)[O-])cc1	-1.64	–
COc1cccc(NC(=O)C(Sc2nc3ccccc3c(=O)n2CC(C)C)c2ccccc2)c1 (stereo not given)	–	5.01 µM (active)
COc1ccc(-c2nn(-c3ccccc3)cc2/C=N/Nc2ccccn2)cc1OC	18.4	–
Cc1cccc(N2C(=O)c3cccnc3C2=O)c1	-4.26	–
O=C(Nc1nncs1)c1cccc(S(=O)(=O)N2CCCCC2)c1	0.0572	–
CN(C)c1ccc(NC(=S)N(CCc2ccccc2)C2CC(=O)N(c3c(Cl)cccc3Cl)C2=O)cc1 (stereo not given)	–	15.8 µM (active)
Cc1ccc(N2CC(C(=O)Nc3ccc(N(C)C)cc3)CC2=O)cc1Cl (stereo not given)	-3.38	–
Cc1ccccc1CNC(=O)CCCn1nc(C)c2sc3ccccc3c2c1=O	–	25.1 µM (active)
